Assay outcomes (PubChem)
Hits are enriched below; roughly 6.1% of the tested compounds scored in any of these assays.
D3 ag: activates the human D3 dopamine receptor; 410,000 tested, 0.58% active; AID 652048; D3R DiscoveRx beta-arrestin cells, luminescence, 90 min; max activation, %; in the data active means max activation above about 30%; further: 0% is about no effect
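Cells at 1500/well, incubated overnight, then treated with pinned compounds (dopamine as control) for 90 min at 37 degrees C. DiscoveRx reagent added for 30 - 60 minutes at room temperature; luminescence read.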
D1 potentiator: human D1 dopamine receptor positive modulation. HEK293 TREx D1 cells, calcium flux, dopamine EC20 potentiation. 360,000 tested, 0.036% active. AID 504651. potentiation, % at 10 µM. P21728; in the data active means potentiation above about 30%; further: 0% is about no effect
Target sequence (P21728 whole entry, looked up): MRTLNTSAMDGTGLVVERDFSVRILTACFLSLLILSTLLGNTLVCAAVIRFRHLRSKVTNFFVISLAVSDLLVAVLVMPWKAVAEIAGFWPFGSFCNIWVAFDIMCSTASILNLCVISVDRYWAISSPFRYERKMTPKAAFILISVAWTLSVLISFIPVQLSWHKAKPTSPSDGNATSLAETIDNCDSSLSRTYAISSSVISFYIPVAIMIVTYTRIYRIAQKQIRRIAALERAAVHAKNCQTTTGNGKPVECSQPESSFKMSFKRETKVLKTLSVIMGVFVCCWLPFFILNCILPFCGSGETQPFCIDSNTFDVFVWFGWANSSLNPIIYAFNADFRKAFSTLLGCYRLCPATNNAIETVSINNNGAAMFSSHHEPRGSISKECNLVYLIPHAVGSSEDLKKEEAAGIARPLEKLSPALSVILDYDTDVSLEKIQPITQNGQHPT
D1 agonist: agonists of human D1 dopamine receptor. 360,000 tested, 1% active. HEK293 T-REx D1 cells, calcium flux, agonist mode. P21728. activation, % at 2 µM; in the data active means activation above about 30%; further: 0% is about no effect
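Tetracycline-induced HEK293 TREx D1 cells, force-coupled to calcium signalling, were dye-loaded with a no-wash calcium kit. Compound was pin-added after a 10 s baseline. Fluorescence was read kinetically at 1 cycle/s for 180 s, with calcium rises flagged as agonism.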
DRD3 antagonist: blocks the human D3 dopamine receptor; max response, negative = inhibition, %; 360,000 tested, 2.5% active; D3R cells, DiscoveRx beta-arrestin luminescence, antagonist mode; active compounds read low; P35462; in the data active means max response below about -50%; inconclusive means no clear call, values can overlap the other calls; further: on the % scale 0 is the no-effect control and ±100 the full control effect
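Cells expressing the human receptor were seeded at 1500 cells/well, incubated overnight at 37 degrees C in 5% CO2, then exposed to library compounds with dopamine controls for 90 minutes at 37 degrees C before luminescent detection.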
D1 antag: blocks dopamine activation of the human D1 receptor | 360,000 tested, 3.2% active | AID 504652 | activity change, negative = inhibition, % at 10 µM | HEK293 TREx D1 cells, calcium flux, dopamine EC80; active compounds read low | P21728; in the data active means activity change below about -30%; further: on the % scale 0 is the no-effect control and ±100 the full control effect
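Compound effects on dopamine-evoked calcium signalling were measured in tetracycline-induced HEK293 Trex D1 cells. Dopamine at EC80 followed a 180 s compound pre-read, and fluorescence was tracked kinetically for 180 s more.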
* hit, by the source's call; ? = inconclusive; · = no result given; ! = not active in a repeat.

SMILES	D3 ag	D1 potentiator	D1 agonist	DRD3 antagonist	D1 antag
COc1ccc(N=c2oc3c(OC)cccc3cc2C(=O)NCc2ccco2)cc1OC	33*	5	0	18	-7
O=S(=O)(N/N=C\c1ccc(-c2ccccc2Cl)o1)c1ccccc1	2	0	3	-52*	-5
Cc1ccc(OCC(=O)Nc2ccc(OCc3cc(=O)n4ccsc4n3)cc2)cc1	3	1	144*	·	3
CCOC(=O)C1CCCN(Cc2ccc(OCc3ccccc3)cc2)C1 (stereo unspecified)	-15	-3	8	-61*	-23
COc1ccc(S(=O)(=O)N(CCc2ccccc2)CC(=O)NCc2ccccc2)cc1OC	-10	1	2	·	-16
CC1CCCCC12NC(=O)N(CC(=O)N1CCN(S(=O)(=O)Cc3ccccc3)CC1)C2=O (stereo unspecified)	0	-5	1	40	-35*
Cn1nnnc1Sc1ncnc2scc(-c3cccc([N+](=O)[O-])c3)c12	·	1	4	·	1
COCCCNCCOCCSc1ccc(Cl)cc1	-31	3	9	-68*	-2
CC1OC23CCCCC2C(C#N)(C(=N)O3)C1(C#N)C#N (stereo unspecified)	6	-4	-1	4	-43*
CCN1CCc2c(sc(NC(=O)Nc3ccc(Cl)c(Cl)c3)c2C(N)=O)C1	12	-2	418*	6	-8
CCc1ccc(NC(=O)c2cnn(-c3c(C)cccc3C)c2C2CCN(C(=O)OC(C)(C)C)CC2)cc1	9	-5	6	·	16
CN1CCc2c(sc(NC(=O)Cc3ccccc3)c2C(N)=O)C1	-8	-13	5	-27	-14
O=C1NC[C@@H](CCCCN2C[C@H](Cc3ccc(O)cc3)N(CCC3CCCCC3)C(=O)C2=O)N(CC2CCCCC2)C1=O	-16	·	·	-63*	·
CC12CCC(=O)N1C(C(=O)N1CCN(c3cccc(Cl)c3)CC1)CS2 (stereo unspecified)	23	·	9	11	-61*
CCOC(=O)C1CCN(C(c2ccc(OCC)cc2)c2c(O)cc(C)n(CCOC)c2=O)CC1 (stereo unspecified)	6	-2	1	·	-5
CC1CCN(C(=O)c2[nH]c(C(F)(F)F)nc2-c2ccccc2)CC1	8	·	·	-69*	·
Cc1nn2c(=O)cc(COC(=O)c3ccc(NC(=O)COc4ccc(Cl)cc4)cc3)nc2s1	-6	-1	3	·	-9
O=C(COC(=O)C1CC1)c1c[nH]c2ccccc12	3	1	-4	-16	-11
Oc1ccc(C[C@H]2CN([C@@H](Cc3ccccc3)CN3CCCC3CN3C(=S)NC[C@@H]3Cc3ccccc3)C(=S)N2CCc2ccccc2)cc1 (stereo partly specified)	0	·	·	5	·
O=C(NCCc1ccccc1)c1ccc2c(c1)CCN2S(=O)(=O)c1ccc(Cl)cc1	-5	-2	7	·	1
CC(OC(=O)CCCN=C1NS(=O)(=O)c2ccccc21)C(=O)N(C)c1ccccc1 (stereo unspecified)	1	-3	6	0	4
COc1ccc(-c2nc3cccc(C)n3c2NCc2ccco2)cc1OC	6	-8	0	-52*	-31*
CC(C)CC(OC(=O)CNC(=O)c1ccccc1)C(=O)Nc1cc(C(F)(F)F)ccc1Cl (stereo unspecified)	·	-2	5	·	-27
COc1ccc(-c2cc(N)n(S(=O)(=O)c3c(F)c(F)c(F)c(F)c3F)n2)cc1OC	-25	-2	-1	-56*	-18
Cc1cccc(N2CCN(CC(O)COc3ccc4ccccc4c3)CC2)c1 (stereo unspecified)	47*	·	·	?	·
SMILES	D3 ag	D1 potentiator	D1 agonist	DRD3 antagonist	D1 antag
COC(=O)c1ccccc1NC(=O)c1ccc2nc(Cc3ccccc3)oc2c1	-17	4	4	·	-2
Oc1c(C=Nc2cccc3cccnc23)sc2ccccc12	·	0	158*	·	-24
Nc1cc(Cl)nc(N/N=C/c2c(O)ccc3ccccc23)n1	0	-1	-1	-146*	4
COc1cccc(NC(=O)c2c(C)oc3nc(C)nc(N4CCCC4)c23)c1	1	-7	-1	·	0
COc1cc(CN2CCc3ccccc3C2)ccc1O	-22	-5	3	-90*	6
CC1=C(C(=O)Nc2ccccc2)C(c2ccco2)C(C#N)=C(SCc2ccccc2)N1 (stereo unspecified)	·	-4	2	·	4
CC1CCCN(C(=O)CCNS(=O)(=O)c2ccc(Br)cc2)C1 (stereo unspecified)	-1	-3	10	4	-27
CN(C)CCNC(=O)c1ccc2c(c1)NC(=O)c1ccccc1S2	-1	0	7	13	14
Cc1ccc(NC(=S)NCCC(c2ccccc2)c2ccccc2)c(C)c1	-2	0	4	-67*	-10
COc1cccc(-n2c(=O)c3sc4ccccc4c3n(CC(=O)Nc3ccccc3OC)c2=O)c1	-8	-3	8	·	-6
CCOc1ccccc1CNCc1cccn1-c1nnc(N2CCN(c3ccccc3)CC2)s1	-12	-3	16	·	-15
O=c1cc(-c2ccc(O)cc2)oc2cc(O)c(C3OC(CO)C(O)C(O)C3O)c(O)c12 (stereo unspecified)	-26	1	-2	-64*	5
O=C(CSc1nc2ccccc2o1)Nc1ccccc1	0	-8	3	21	-37*
CSc1ccc(/C=N/N2CCN(Cc3ccc(Cl)cc3)CC2)cc1	-18	0	1	-54*	-2
Cc1nn(-c2ccccc2)c(Cl)c1C(=O)N1CCN(c2ncnc3c2cnn3-c2ccccc2)CC1	41*	-4	1	-10	-17
COc1cc(C)ccc1OCCCCNCc1ccccc1	-14	-7	1	-21	15
COc1ccc(-c2[nH]ncc2/C=N\NS(=O)(=O)c2ccccc2)cc1OC	8	-5	1	11	13
O=C(O)CN1C(=O)/C(=C/c2ccc(-c3cccc(Cl)c3)o2)SC1=S	·	10	5	·	13
COCCNC(=O)Cn1c(=O)c2cccn2c2ccc(F)cc21	11	-3	0	·	5
CCCCNC(=O)C(CC)Sc1nnc(-c2ccc(F)cc2)c(-c2ccc(F)cc2)n1 (stereo unspecified)	5	1	1	·	-3
Nc1nc2n(n1)C(c1cccs1)CC(c1ccccc1)N2 (stereo unspecified)	2	-4	5	-64*	-4
Cc1cc(C)c2nc(-c3ccncc3)cc(C(=O)N3CCN(Cc4ccccc4Cl)CC3)c2c1	43*	8	6	54	-16
COc1ccc(OC)c(C(=O)c2c(N)c(-c3nc(-c4ccc(C)c(C)c4)cs3)c3ccccn23)c1	9	-1	0	·	-3
O=S(=O)(NCC(c1cccnc1)N1CCN(c2ccc(F)cc2)CC1)c1cccs1 (stereo unspecified)	-7	-3	-2	0	-31*
CCc1ccc(NC(=O)CSc2nnc(-c3nonc3NC(C)=O)n2-c2ccccc2)cc1	0	0	1	·	1
